From PubChem BioAssay AID624414 (National Center for Advancing Translational Sciences (NCATS), 2012)
Among all 410,000 compounds or so, about 480 (0.12%) were called active. The full list was thinned out, with actives kept by preference. A number with no mark means an inactive call. Rule as the data show it: active = activation above about 50%; inconclusive = mostly about 30% to 49%; inactive = weaker than that.

The compounds below were run against Mucolipin-1 (Homo sapiens) (UniProt Q9GZU1) (assay: qHTS for Agonists of the Human Mucolipin Transient Receptor Potential 1 (TRPML1)). Settings: TRPML1-expressing cells, Ca2+ dye fluorescence, FDSS; stronger effect = higher value.
Chain of Mucolipin-1 (Homo sapiens) (Q9GZU1 whole entry, looked up, the tested form may be a part): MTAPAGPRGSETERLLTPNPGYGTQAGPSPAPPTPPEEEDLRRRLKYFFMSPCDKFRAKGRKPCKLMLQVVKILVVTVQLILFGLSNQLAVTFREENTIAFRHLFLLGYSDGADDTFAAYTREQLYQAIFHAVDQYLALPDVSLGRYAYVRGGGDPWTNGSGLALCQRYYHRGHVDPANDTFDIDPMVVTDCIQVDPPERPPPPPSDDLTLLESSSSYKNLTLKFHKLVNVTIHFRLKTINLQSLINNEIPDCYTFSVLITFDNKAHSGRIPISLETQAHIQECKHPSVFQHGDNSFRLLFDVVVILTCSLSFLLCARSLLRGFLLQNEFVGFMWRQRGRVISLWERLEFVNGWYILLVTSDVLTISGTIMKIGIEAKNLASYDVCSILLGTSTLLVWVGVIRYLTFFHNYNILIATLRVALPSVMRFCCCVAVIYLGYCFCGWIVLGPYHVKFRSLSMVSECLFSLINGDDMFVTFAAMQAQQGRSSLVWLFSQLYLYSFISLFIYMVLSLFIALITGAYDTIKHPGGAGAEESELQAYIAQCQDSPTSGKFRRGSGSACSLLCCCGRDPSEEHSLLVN
Source text: Mutations of human Mucolipin transient receptor potential 1 (TRPML1) cause type IV mucolipidosis (ML4), a devastating neurodegenerative disease in young children. […] Currently, there is no treatment for ML4. […] Under physiological conditions, TRPMLs regulate membrane trafficking by transducing information about PI(3,5)P2 levels into changes in juxtaorganellar Ca2+, thereby triggering membrane fusion/fission events in the late endocytic pathways (endolysosomal trafficking). In addition, TRPML1 mediates release of Fe2+ from late endosomes and lysosomes, which is essential for cellular iron metabolism. Thus, impaired ion (Ca2+ and Fe2+) homeostasis underlies lysosomal dysfunction and ML4 phenotypes. In ML4 cells, the problem is twofold. First, defective Ca2+-dependent membrane trafficking due to TRPML1-deficiency causes accumulation of lipids and other bio-materials in the lysosome. The second strike comes from the lysosomal iron overload (due to impairment of TRPML1's Fe2+ conductivity), which converts the accumulated materials into the nondegradable (resistant to lysosomal degradation) lipofuscin (also called aging pigment) in the lysosome. Lipofuscin accumulation dramatically compromises the functions of lysosomes.
Niemann-Pick type C (NPC) disease is another lysosome storage disease (LSD) with severe neurodegeneration during the childhood. Currently, there is no cure for NPC. […] Thus, TRPML1 is likely to be an essential regulator of lysosome ion homeostasis. We specifically hypothesize that stimulating TRPML1's Fe2+/Ca2+ channel activity in the lysosome using synthetic agonists can alleviate neurodegeneration associated with ML4 or NPC.
To this end, a high throughput screen was developed in a miniaturized format to screen against the Molecular Libraries Small Molecule Repository (MLSMR) to find small molecules that act either as inhibitors or agonist against the TRPML1 channel.
NIH Chemical Genomics Center [NCGC]
NIH Molecular Libraries Probe Centers Network [MLPCN]
Assay Submitter (PI): Haoxing Xu, University of Michigan Ann Arbor
TRPML1-DL cells are dissociated from flasks, counted and, brought up to a density of 500,000 cells per mL of media containing a 1X Tet inducer. Using a Multidrop Combi, 3uL of this cell solution is dispensed to each well of a 1536 TC treated, black, clear bottom hi base plate for a final cell density of 1,500 cells per well. The assay plates are incubated overnight (approximately 16 hours) at 37 degrees C and 5% CO2. Using a Multidrop Combi, 2uL of ABD Ca8 no wash dye plus quencher is added to each well. The assay plates incubate at room temperature in the dark for 45-90 minutes. The assay plate is read on the FDSS using the following protocol: 10 second baseline read, 23nL of compounds and controls are added using 1536 pintool, agonist read for 110 seconds, 1 uL EC80 addition (4uM final 54-4 diluted in media), antagonist read for 110 seconds.
Also: 0% is about no effect.

Compound | activation
Cc1c(CCO)sc[n+]1CC(=O)c1ccc2ccccc2c1 | -0.38%
CCOc1cc2[nH]c(=O)n(Cc3ccc(C(=O)NCCN(CC)CC)cc3)c(=O)c2cc1OCC | -0.328%
Cc1ccc(CNC(=O)c2cccc3c2C(=O)c2ccc(N4CCC(C)CC4)cc2S3(=O)=O)cc1 | 66.9% (active)
COc1cc2nc(N3CCCN(C)CC3)nc(NC(C)C)c2cc1OC | -0.755%
CCN1/C(=C/c2ccc3ccc(C)cc3[n+]2CC)Sc2ccccc21 | 70.1% (active)
N#Cc1ccc[n+](CC(=O)c2ccc(O)c(O)c2)c1 | 6.5%
O=C(c1ccc2c(c1)N(Cc1ccccc1F)C(=O)c1ccccc1S2(=O)=O)N1CCOCC1 | -0.566%
Cc1cccc(N2CCN(C(c3ccc(N(C)C)cc3)c3nnnn3C(C)(C)C)CC2)c1C (centres undefined) | -0.374%
CCc1ccc(CNCc2c(C(=O)O)n(Cc3ccc(F)cc3Cl)c3cc(OC)ccc23)cc1 | 0.807%
Cc1cc(C)cc(NC(c2nnc(-c3cccc(F)c3)o2)c2ccc(F)cc2Cl)c1 (centres undefined) | 0.152%
CCOC1=C2CN(S(=O)(=O)c3ccc(C)cc3)[C@H](c3cccs3)C[C@H]2[C@H]2C(=O)N(c3ccccc3)C(=O)[C@H]2C1 | 64.2% (active)
Cc1ccc(CCNC(=O)Cn2c(-c3cccs3)cc3cc(F)ccc32)cc1 | -0.443%
COc1ccc(Br)cc1C1C2C=CCC(C)C2C(=O)N1Cc1ccccc1 (centres undefined) | 1.3%
CN(C(=N)N)c1ccc(/C=C2\C=Cc3ccccc32)cc1 | -0.285%
CSc1n[nH]c(-c2ccco2)n1 | -0.16%
CC(=O)N1CCN(CC(c2ccccc2)c2ccccc2)CC1 | -0.726%
CC(=O)c1ccc(NS(=O)(=O)c2ccc(-c3cc(C)no3)s2)cc1 | -0.182%
O=C(Nc1cccc2cccnc12)C(F)(F)F | 1.01%
COc1ccc(S(=O)(=O)c2c(Nc3cccc(Cl)c3)sc(C(=O)c3ccccc3)c2N)cc1 | 14.6%
CN(C)c1ccc(/C=N\Nc2ccc([N+](=O)[O-])cc2[N+](=O)[O-])cc1Cl | -0.0634%

Compound | activation
COc1ccccc1CNc1nccn(-c2ccc(F)cc2)c1=O | 0.564%
ClC/C=C/C[n+]1ccccc1Cl | 0.254%
COC(=O)C(CC(C)C)NS(=O)(=O)c1cc(Br)ccc1Br (centres undefined) | 1.9%
CC(C)(C)C1CCC(NC(=O)c2cnn3c2NC(=C2CC2)C=C3C(F)F)CC1 (centres undefined) | -1.12%
COc1ccc(/C=C(/NC(=O)c2ccc(C)cc2)c2nc3ccccc3[nH]2)cc1OC | 50.1% (active)
O=C1CCC[C@@H]2C[C@@]3(C[C@@H]4CCN1[C@H]24)Nc1ccccc1NC3=NCc1ccccc1 | 0.0295%
CCN(CC)c1ccc(C2C(C(N)=O)=C(C)Nc3nc(SCc4ccccc4)nn32)cc1 (centres undefined) | -0.404%
O=C(c1ccc2c(c1)N(Cc1ccccc1)C(=O)c1ccccc1S2(=O)=O)N1CCC(Cc2ccccc2)CC1 | 0.0562%
CCOc1ccc(NC(=O)c2cnn(-c3ccccc3)c2-n2cccc2)cc1 | -0.36%
Cc1ccc(-c2nc(=N)sn2Cc2ccccc2)cc1 | 0.856%
CCN(CC)c1ccc2cc(C(N)=O)/c(=N\NC(=O)c3ccncc3)oc2c1 | 81% (active)
COc1ccc(C(=O)NCC(c2ccc(N(C)C)cc2)N2CCc3ccccc32)c(OC)c1 (centres undefined) | -0.0968%
O=C1O/C(=C\c2ccc(O)cc2)C(O)=C1c1ccc(O)cc1 | -0.353%
COc1ccc(-c2nc(=N)sn2-c2ccccc2)cc1 | 12.5%
COc1ccc(CNc2nc(-c3ccc(Cl)cc3)nn2S(=O)(=O)c2ccc(C)cc2)cc1 | 3.68%
COc1ccc(-c2cc(C(=O)Nc3sc4c(c3C(N)=O)CCCC4)no2)cc1 | 0.03%
CCOC(=O)c1c(NC(=O)COc2cc(C)ccc2C(C)C)sc(C)c1C | 1.35%
CN(C)c1ccc(/C=C/c2sc3ccccc3[n+]2C)cc1 | -0.317%
Brc1cccc[n+]1Cc1cccc(C[n+]2ccccc2Br)c1 | 0.0634%
